Measured values published in PubChem BioAssay (NCI).
Compounds without any hit were thinned out: in the full panel of roughly 83,000, 20% have a hit.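 Interpretation: 100, growth as untreated; towards 0, rising growth inhibition; 0, no net growth; 0 to -100, cell death. Compounds scoring below 10 were considered active.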 Unmarked numbers belong to inactive results. The source made the active and inactive calls.

These molecules were tested on MCF7 breast (assay: NCI-60 one-dose screen, 48 h (100 = growth as untreated, 0 = no growth, -100 = all killed)). Conditions: 10 µM unless noted.
Method: Growth inhibition of the MCF7 human tumor cell line is measured as a screen for anti-cancer activity. Cells are grown in 96 well plates and exposed to the test compound for 48 hours. Compounds are tested at a single concentration, which is 10^-5 M for most compounds. The reported endpoint is percent growth (GI% or GIPRCNT), where numbers from 0 - 100% represent growth inhibition, and numbers from -100% - 0 represent cell death. For example, a value of 40 represents 60% growth inhibition. A value of 0 means no net growth occurred over the course of the experiment. A value of -40 indicates 40% of cells at the beginning of the experiment died by the end of the experiment. A value of -100 means all cells are dead at the end of the experiment.
NCI-60 Human Tumor Cell Lines Screen was performed using the standard one-dose NCI protocol, which is described in more detail at https://dtp.cancer.gov/discovery_development/nci-60/default.htm.
Compounds with GIPRCNT values below 10 were considered active. Activity score was based on GIPRCNT using the following formula: […]
Score is 0 for GIPRCNT values of 100 or above, 50 for GIPRCNT values of 0, and 100 for GIPRCNT values of -100.
In the case of `CN1CCc2c(sc3ncnc(N/N=C/c4ccc(Cl)c(Cl)c4)c23)C1`, the growth is reported as -47.2% (active). `N=C1CC(=O)NN1C(=O)CSc1nc2sc3c(c2c(=O)n1-c1ccc(Cl)cc1)CCCC3` gave a growth of 91.8%. `Fc1ccc(-c2cc3nc(C(Cl)Cl)nc(-c4ccccc4)n3n2)cc1` was tested, and the growth was 8.55% (active). `Clc1ccc2oc3c(NCCCn4ccnc4)c4ccccc4nc3c2c1` was tested, and the growth was 8.8% (active). Work on `C#Cc1nc(C2=C(C)C(OC(C)=O)/C(=N/OC(C)=O)C2)cs1` (stereo not given) yielded a growth of 25.9%. Work on `CS(=O)(=O)c1ccc(-c2nc3ccccn3c2/C=N/Nc2nc(-c3ccc(Br)cc3)cs2)cc1` yielded a growth of 92.4%. Molecule `COc1ccc(NC(=O)c2sc3nc(-c4cnccn4)cc(-c4cccs4)c3c2N)cc1` has a growth of 57.4%. With `Cc1sc2nc(NCc3ccccc3Cl)[nH]c(=O)c2c1C` the growth was 80.6%. Work on `COc1cc(OC)c(C2C(Cl)C(=O)N2Nc2ncnc3ccccc23)cc1OC` (stereo not given) yielded a growth of 83%. `COc1ccc(/C=C2\SC(=Nc3cc(C)on3)NC2=O)cc1` showed a growth of 89.2%. With `O=C(N/N=C/c1ccc([N+](=O)[O-])s1)c1[nH]c2ccc(Br)cc2c1-c1ccccc1` the growth was 7.64% (active). In the case of `CC(=O)c1ccc(Nc2nc(SC(C)C)nc(-c3ccccc3)c2C#N)cc1`, the growth is reported as 90.6%. `C#Cc1nc(C2=C(C)C(O)/C(=N/O)C2)cs1` (stereo not given) was tested, and the growth was 68.5%. Molecule `COC(=O)C(Cc1ccccc1)NS(=O)(=O)/N=C1\NC(=O)NC1=C(Cl)Cl` (stereo not given) has a growth of 29.1%. `Nc1cc(-c2c[nH]c3ccc(Cl)cc23)nc2cc(-c3c[nH]c4ccc(Cl)cc34)nn12` showed a growth of 14.4%. `CCOC(=O)c1c(Nc2ccccc2)nn2c(N)c(C#N)c(-c3ccc(F)cc3)nc12` gave a growth of 67.6%. `N#Cc1nc(-c2ccccc2)oc1S(N)(=O)=O` showed a growth of 30.9%. With `Cc1cc2nc3c4cc(Cl)ccc4n(CC(=S)NCCN(C)C)c3nc2cc1C` the growth was -81.5% (active). `COc1ccc(-c2nn3c(-c4ccccc4F)nnc3s2)cc1` showed a growth of 36.8%. `COc1ccc([C@@H]2c3[nH]c4ccccc4c3CC3C(=O)N(C4CCN(Cc5c(F)cccc5F)CC4)CC(=O)N32)c(OC)c1` (stereo not given in full) showed a growth of 42.4% [5.26 µM]. In the case of `N#Cc1ccc(/C=N/NC(=O)c2[nH]c3ccc(Br)cc3c2-c2ccccc2)s1`, the growth is reported as 5.58% (active). Work on `COc1ccc(-c2nc3ccc(-c4nnc(SCC(=O)Nc5ccc(C(=O)/C=C/c6ccccc6)cc5)o4)cc3[nH]2)cc1OC` yielded a growth of 78.3%. With `CCOC(=O)c1c(Nc2ccccc2)nn2c(-c3ccco3)c(C#N)cnc12` the growth was 83.2%. Work on `COc1cc2nc(-c3ccc(Cl)cc3)cc(OCCCNCC3CCCO3)c2cc1OC` (stereo not given) yielded a growth of 36%. In the case of `Cc1cc(=O)oc2cc(OCCCOc3ccc(/C=C/C(=O)Nc4ccc(Cl)cc4)cc3)ccc12`, the growth is reported as 35.1%. In the case of `CC1=C(C)C(=O)C(Nc2ccccc2)=C(Cl)C1=O`, the growth is reported as 90.7%. Molecule `COc1ccc(COc2ccc(/C=C3/C(=O)Nc4cc(Cl)ccc43)cc2)cc1` has a growth of 82.1%. `O=C(CN1C(=O)/C(=C/c2ccccc2)SC1=S)N1CCOCC1` was tested, and the growth was 80.8%. `OC1CCN(CCCOc2c3ccc(Cl)cc3nc3c2oc2ccc(Cl)cc23)CC1` was tested, and the growth was -79.7% (active). With `CC(=O)Oc1ccccc1C(=O)Nc1ccc(C(=O)/C=C/c2cccs2)cc1` the growth was 93%. In the case of `Cc1cc(C(NC(=O)CCCCCNc2cccc3c2C(=O)N(C2CCC(=O)NC2=O)C3=O)c2cccnc2)c(O)c2ncccc12` (stereo not given), the growth is reported as 12.2%. Molecule `COc1ccc(/C=C/C(=O)c2ccc(NC(=O)CSc3nnc(-c4ccc5nc(-c6ccc(Cl)cc6)[nH]c5c4)o3)cc2)cc1` has a growth of 79.7%. `C=CCn1c(SCC(=O)c2ccccc2)nnc1-c1c[nH]c2ccccc12` was tested, and the growth was 97.2%. `O=C(CCN1C(=O)/C(=C/c2ccccc2F)SC1=S)N1CCOCC1` gave a growth of 30.1%. `Clc1ccc2c(NCCCn3ccnc3)c3oc4ccccc4c3nc2c1` showed a growth of 18.2%. With `N#Cc1c(-c2ccc(Cl)cc2)nc(SCc2ccccc2)nc1N1CCNCC1` the growth was 8.71% (active). For `N/C(=N\c1nc2c(Cl)cc(Cl)cc2s1)C(Cl)(Cl)Cl`, the growth was 24.8%. `O=C(N/N=C/c1ccc(Br)s1)c1[nH]c2ccc(Br)cc2c1-c1ccccc1` was tested, and the growth was 7.06% (active). With `COc1cc(/C=C/C(=O)c2cc(OC)c(OC)c(OC)c2)ccc1Oc1nc(NCCO)nc(N2CCOCC2)n1` the growth was 8.4% (active). For `COc1ccc(C(=O)/C=C/c2ccc(OCc3ccc(Cl)cc3)c(OC)c2)cc1OC`, the growth was 20.4%.
